About 79,000 compounds went through this panel and 15% of them were active in at least one assay; those are over-represented in the sample as a whole. Values without a mark were called inactive. Cut-off read from the data, not from the text of the source: active = growth inhibition above about 70%; inactive = the rest.
Assay: NCI Yeast Anticancer Drug Screen. Data for the wt1 strain (AID 149);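 note: 0% = growth of vehicle-treated wt1 cultures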
Details: S. cerevisiae wt1 strain (SPY 50644) growth inhibition; at 1.2 µM; hits give high values
How it was run: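 Growth inhibition read against vehicle controls after compound exposure of the wt1 yeast strain.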

In order of falling growth inhibition:
1. OC(CC(O)(C(F)(F)F)C(F)(F)F)c1ccc(C(O)CC(O)(C(F)(F)F)C(F)(F)F)cc1 (configuration not stated)  23%
2. NC(=S)N1N=C2c3ccccc3CC[C@H]2[C@@H]1c1ccc(Cl)cc1  11%
3. O=[N+]([O-])/C=C/c1cc2ccc3ccccc3c2[nH]1  9%
4. COc1ccc2cc3c4cc5c(cc4cc[n+]3cc2c1OC)OCO5  8%
5. O=C1C(=C2CCCC2)CCC1CN1CCCCC1 (configuration not stated)  6%
6. O=c1cccccc1[O-].O=c1cccccc1[O-].O=c1cccccc1[O-].[Eu+3]  6%
7. CC(C)(Br)C(=O)/C=C/c1ccccc1  3%
8. O=C1c2ccccc2-c2ccc(N=Cc3ccccc3)cc21  1%
9. CCCCCCCCNCCCCCCCC  0%
10. COC(=O)C(=O)c1c(-c2ccc(Cl)c(Cl)c2)[nH]c2[nH]n(-c3ccccc3)c(=O)c2c1=O  -1%
11. c1ccc(-c2cc(C3CO3)c3ccccc3n2)cc1 (configuration not stated)  -1%
12. CCC(OC(C)=O)C1CC(C(C)C)CCC1C (configuration not stated)  -1%
13. C1=CCN([B-](c2ccccc2)[C+]2CCCCC2)C=C1  -1%
14. CC(C)CCC[C@@H](C)[C@H]1CC[C@H]2[C@@H]3CC[C@H]4C[C@H](N)CC[C@]4(C)[C@H]3CC[C@]12C  -1%
15. O=C(NC(N1CCN(c2cc3c(cc2F)c(=O)c(C(=O)O)cn3C2CC2)CC1)(C(F)(F)F)C(F)(F)F)c1ccccc1  -2%
16. CN(C)/C(=N/C(=S)Nc1ccccc1)SCc1ccccc1  -2%
17. CC(C)OC(=O)NNc1cc(Cl)ccc1Cl  -2%
18. COc1ccc2nc3cccc([N+](=O)[O-])c3c(NCCNCCN(C)C)c2c1  -3%
19. NC(CCCCCCCCCCCCC(N)C(=O)c1ccccc1)C(=O)c1ccccc1 (configuration not stated)  -4%
20. CC1=C(C)C(=O)C2=C(OCCO2)C1=O  -4%
21. S=C1C(=Nc2ccccc2)N(c2ccccc2)/C(=N\c2ccccn2)N1c1ccccc1  -4%
22. CC/C(=C(\c1ccccc1)c1ccc(OCC[N+](C)(C)C)cc1)c1ccccc1  -4%
23. Nc1ccc2c(c1)C(=O)c1c(F)cccc1-2  -6%
24. Cc1cccc(/C=N/NC(=S)NC2CCCCC2)n1  -7%
25. c1ccc([P+](CCN2Cc3ccccc3C2)(c2ccccc2)c2ccccc2)cc1  -7%
26. CCN(CC)C(=S)N/N=C(\C)c1ccccc1O  -7%
27. O=C1c2ccccc2C(=O)c2sc(Nc3ccccc3Cl)nc21  -17%
28. CC(C)=CCc1c2c(c(O)c3c(=O)c(-c4ccc(O)c(O)c4)coc13)C=CC(C)(C)O2  -20%
29. Cc1ccc(S(=O)(=O)NC(=O)C2C(=O)CC3(CCCCC3)CC2=O)cc1  -22%
30. O=C(/C(=C/c1ccc(O)cc1)c1ccccc1)c1ccccc1  -22%
31. O=S(=O)(c1cccc(C(F)(F)F)c1)N1c2ccccc2-n2cccc2C1c1cccnc1 (configuration not stated)  -22%
32. Fc1cc(F)c(F)c(S)c1F  -31%
33. Nc1cc(Cl)ccc1Nc1ccccc1  -31%
34. COc1cc2c(cc1OC)[C@@H](Nc1ccc(C#N)cc1)C1COC(=O)[C@@H]1C2c1cc(OC)c(O)c(OC)c1 (some centres not stated)  -34%
35. O=Cc1ccccc1C=O  -35%
36. Cc1cc(C)c2[s+]snc2c1  -36%

Same assay, conditions: S. cerevisiae wt1 strain (SPY 50644) growth inhibition; at 3.7 µM; hits give high values

In order of falling growth inhibition:
1. OC(CC(O)(C(F)(F)F)C(F)(F)F)c1ccc(C(O)CC(O)(C(F)(F)F)C(F)(F)F)cc1 (configuration not stated)  32%
2. c1ccc([P+](CCN2Cc3ccccc3C2)(c2ccccc2)c2ccccc2)cc1  31%
3. COc1ccc2cc3c4cc5c(cc4cc[n+]3cc2c1OC)OCO5  29%
4. O=[N+]([O-])/C=C/c1cc2ccc3ccccc3c2[nH]1  19%
5. O=C1c2ccccc2C(=O)c2sc(Nc3ccccc3Cl)nc21  13%
6. O=C1C(=C2CCCC2)CCC1CN1CCCCC1 (configuration not stated)  12%
7. CC/C(=C(\c1ccccc1)c1ccc(OCC[N+](C)(C)C)cc1)c1ccccc1  12%
8. CC(C)(Br)C(=O)/C=C/c1ccccc1  9%
9. NC(=S)N1N=C2c3ccccc3CC[C@H]2[C@@H]1c1ccc(Cl)cc1  9%
10. O=C1c2ccccc2-c2ccc(N=Cc3ccccc3)cc21  8%
11. CC(C)OC(=O)NNc1cc(Cl)ccc1Cl  5%
12. O=c1cccccc1[O-].O=c1cccccc1[O-].O=c1cccccc1[O-].[Eu+3]  2%
13. CCCCCCCCNCCCCCCCC  2%
14. Cc1cc(C)c2[s+]snc2c1  1%
15. CC(C)CCC[C@@H](C)[C@H]1CC[C@H]2[C@@H]3CC[C@H]4C[C@H](N)CC[C@]4(C)[C@H]3CC[C@]12C  0%
16. CCC(OC(C)=O)C1CC(C(C)C)CCC1C (configuration not stated)  -1%
17. COc1ccc2nc3cccc([N+](=O)[O-])c3c(NCCNCCN(C)C)c2c1  -2%
18. C1=CCN([B-](c2ccccc2)[C+]2CCCCC2)C=C1  -2%
19. COC(=O)C(=O)c1c(-c2ccc(Cl)c(Cl)c2)[nH]c2[nH]n(-c3ccccc3)c(=O)c2c1=O  -3%
20. c1ccc(-c2cc(C3CO3)c3ccccc3n2)cc1 (configuration not stated)  -3%
21. O=C(NC(N1CCN(c2cc3c(cc2F)c(=O)c(C(=O)O)cn3C2CC2)CC1)(C(F)(F)F)C(F)(F)F)c1ccccc1  -3%
22. CN(C)/C(=N/C(=S)Nc1ccccc1)SCc1ccccc1  -3%
23. CCN(CC)C(=S)N/N=C(\C)c1ccccc1O  -3%
24. S=C1C(=Nc2ccccc2)N(c2ccccc2)/C(=N\c2ccccn2)N1c1ccccc1  -4%
25. CC1=C(C)C(=O)C2=C(OCCO2)C1=O  -5%
26. Cc1cccc(/C=N/NC(=S)NC2CCCCC2)n1  -6%
27. Nc1ccc2c(c1)C(=O)c1c(F)cccc1-2  -6%
28. O=S(=O)(c1cccc(C(F)(F)F)c1)N1c2ccccc2-n2cccc2C1c1cccnc1 (configuration not stated)  -8%
29. NC(CCCCCCCCCCCCC(N)C(=O)c1ccccc1)C(=O)c1ccccc1 (configuration not stated)  -12%
30. O=C(/C(=C/c1ccc(O)cc1)c1ccccc1)c1ccccc1  -13%
31. Cc1ccc(S(=O)(=O)NC(=O)C2C(=O)CC3(CCCCC3)CC2=O)cc1  -16%
32. Fc1cc(F)c(F)c(S)c1F  -26%
33. Nc1cc(Cl)ccc1Nc1ccccc1  -26%
34. O=Cc1ccccc1C=O  -31%
35. CC(C)=CCc1c2c(c(O)c3c(=O)c(-c4ccc(O)c(O)c4)coc13)C=CC(C)(C)O2  -32%
36. COc1cc2c(cc1OC)[C@@H](Nc1ccc(C#N)cc1)C1COC(=O)[C@@H]1C2c1cc(OC)c(O)c(OC)c1 (some centres not stated)  -33%

Reference: PubChem BioAssay (NCI)
